Hit rate of the full screen: of about 300,000 compounds, about 37,000 (12%) were called active. The list comes from a sample in which actives are over-represented; it also holds similar structures and randomly drawn compounds. A number with no mark means an inactive call. Cut-off read from the data, not from the text of the source: active = max response mostly above about 13% (no sharp cut-off); inactive = mostly below about 14%.
assay: Cycloheximide Counterscreen for Small Molecule Inhibitors of Shiga Toxin; conditions: cell reporter, cycloheximide protein synthesis inhibition counterscreen; active compounds read high; note: read at 38.3 µM for the half of the compounds with a filed dose; 0% is about no effect

| SMILES | max response |
| --- | --- |
| O=C(CN1CCN(S(=O)(=O)c2cc(Cl)ccc2Cl)CC1)c1ccc(O)c(O)c1 | 6.66% |
| CCOc1ccc(NC(=O)c2ccc(NC(=O)C3CCCO3)cc2)cc1 (stereo unspecified) | 14.7% |
| Cn1c(SCC(=O)N2CCCCC2)nc2c(c1=O)SCC2 | 9.54% |
| Cc1ccc(N(NC(=O)C(C)(C)O)C(=O)c2ccccc2)cc1C | -3.59% |
| COc1ccc(CCC(C)N2CCc3ccccc3C2)cc1 (stereo unspecified) | 1.02% |
| Cc1ccc(S(=O)(=O)/N=S(\C)C(C)C)cc1 (stereo unspecified) | -5.61% |
| CC(C)OCCCNC(=O)CNC(=O)c1cccs1 | -3.03% |
| O=C(Nc1ccc(F)cc1)c1ccc(S(=O)(=O)NCc2cccnc2)cc1 | 13% |
| COc1cccc(CNS(=O)(=O)c2ccc3c(c2)N(C(C)=O)CCS3)c1 | 3.83% |
| COC(=O)CCc1ccccc1S(=O)(=O)N(CCC(=O)OC)Cc1ccccc1 | -11% |
| COc1ccc(OC)c(/C=C/C(=O)OCC(=O)Nc2ccc3c(c2)OCCO3)c1 | 4.24% |
| Cc1nn(C)c(Cl)c1CN1CCC(Oc2ccc(C(=O)N3CCCC3)cc2)CC1 | 0.779% |
| S=c1nc(C23CC4CC(CC(C4)C2)C3)nc2sccn12 | 1.25% |
| CCOc1ccc(N(CC(=O)Nc2ccccc2F)S(=O)(=O)c2c(C)[nH]c(=O)[nH]c2=O)cc1 | 9.46% |
| O=c1[nH]c(CN2CCOCC2)nc2cc(Cl)ccc12 | 13% (active) |
| O=S(=O)(/C=C/c1ccccc1)N1CCNCC1 | 0.861% |
| Cc1ccc(S(=O)(=O)N(Cc2cc3ccccc3[nH]c2=O)CC2CCCO2)cc1 (stereo unspecified) | -1.24% |
| Cc1cccc(NC(=O)C(C)SCc2ccccc2)c1 (stereo unspecified) | 21.6% (active) |
| Cc1cc(C)c2nc(NC(=O)C3CCCO3)sc2c1 (stereo unspecified) | 44.3% (active) |
| O=C(NCc1ccccn1)C1CCN(S(=O)(=O)c2ccc(Br)cc2)CC1 | 5.38% |
| COC(=O)CNC(=O)c1ccccc1F | -2.02% |
| CC(=O)Oc1c(C(=O)c2nnc(C)o2)c(=O)n(Cc2ccccc2)c2ccccc12 | -0.619% |

| SMILES | max response |
| --- | --- |
| Cc1ccc(OCC(=O)NCCCNC(=O)c2ccco2)cc1C | -3.33% |
| CCCCCn1c(=O)c(C(=O)NCc2ccccn2)c(O)c2ccccc21 | -1.8% |
| C=CCc1cc(S(=O)(=O)c2ccc(O)c(CC=C)c2)ccc1O | -2.33% |
| C=CCn1c(SCc2ccc(C(=O)NCCO)cc2)nc2ccccc2c1=O | 0.679% |
| O=C(Nc1cc(=O)[nH]c2ncnn12)c1ccccc1Cl | -7.22% |
| CC(C)NC(=O)C(=O)N/N=C/c1ccco1 | 6.82% |
| CCOc1ccccc1CN1CCN(C2CCC2)CC1CCO (stereo unspecified) | -0.61% |
| CCC1C=C(c2ccccc2)C=CN=C1N(CC)CC (stereo unspecified) | -0.252% |
| CC(=O)CC(c1ccccc1)C1C(=O)Oc2ccccc2C1=O (stereo unspecified) | -3.15% |
| CN(Cc1ccc(F)cc1)C(=O)COc1ccc2ccccc2c1 | 20.1% |
| Cc1cccc(N(CC(=O)Nc2ccc(-c3nc4ccc(C)cc4s3)cc2)S(C)(=O)=O)c1 | 43% (active) |
| COc1ccccc1N=Cc1c(O)c2ccccc2oc1=O | 9.95% |
| CC(C)(C)C(=O)N(Cc1ccccc1)c1ccccn1 | 0.801% |
| O=C(/C=C/c1ccc2c(c1)OCCO2)c1ccc(O)cc1 | 36.6% (active) |
| O=c1oc2ccccc2c(CNc2ccccc2)c1[N+](=O)[O-] | -2.06% |
| O=C1CN(c2nc(-c3ccccc3)c3cc(Br)ccc3n2)c2ccccc2N1 | -2.03% |
| COc1ccc(-c2noc(-c3cccc(OC)c3OC)n2)cc1OC | 36% (active) |
| CCOC(=O)c1csc(NC(=O)c2ccc(S(=O)(=O)N3CCCC3)cc2)n1 | -1.54% |
| CC(=O)Nc1ccc(CN2CCN(Cc3ccc(F)c(F)c3)C(CCO)C2)cc1 (stereo unspecified) | -0.733% |
| COc1cccc(OCC(O)CNC(=O)c2oc3c(C)c(C)ccc3c2C)c1 (stereo unspecified) | -4.29% |
| NS(=O)(=O)c1ccc(NC(=O)COC(=O)c2ccco2)cc1 | -1.96% |
| O=C(CCn1c(=S)[nH]c2cc3c(cc2c1=O)OCO3)NCc1ccc(Cl)cc1 | 12.5% |

| SMILES | max response |
| --- | --- |
| N=C(N)SCc1cccc2ccccc12 | -4.81% |
| Cc1ccc(-c2csc(-c3c[nH]c4ccccc34)n2)cc1 | 52.5% (active) |
| CN1C(=O)/C(=C\c2cc(Br)cs2)c2ccccc21 | 46.4% (active) |
| Cc1ccc(CSc2nc3[nH]ncc3c(=O)[nH]2)cc1 | 44.4% (active) |
| O=C(C1CC(=O)N(c2ccc(Br)cc2)C1)N1CCCC1 (stereo unspecified) | 4.73% |
| O=C(C1CCCO1)N(Cc1ccccc1)c1ccccc1 (stereo unspecified) | -0.517% |
| Cc1ccc(OCc2nnc(SC3CCc4ccccc4C3=O)n2C)cc1 (stereo unspecified) | 4.12% |
| COC(=O)c1sc(-c2ccc(C(C)(C)C)cc2)cc1NC(=O)/C=C/C(=O)O | 45.7% (active) |
| CS(=O)(=O)n1nc(-c2ccccc2)nc1NCc1ccco1 | 13.9% |
| Cn1nccc1C(=O)N1CCCC(C(=O)c2ccc(Oc3ccccc3)cc2)C1 (stereo unspecified) | -1.23% |
| Cc1cc(-c2ccc(S(=O)(=O)N3CCc4ccccc4C3)s2)on1 | -3.48% |
| Cc1ccc(CSCC2Nc3ccc(C(=O)N4CCN(c5ccc(F)cc5)CC4)cc3NC2=O)cc1 (stereo unspecified) | -5.97% |
| Cc1ccc(-n2nc3cc(Cl)c(NC(=O)c4ccco4)cc3n2)cc1 | 45% (active) |
| CCn1c(-c2cc(OC)ccc2OC)csc1=Nc1c(C)n(C)n(-c2ccccc2)c1=O | -0.97% |
| Clc1ccc(-c2csc(-c3ccncc3)n2)cc1 | 49.1% (active) |
| CCOc1ccc(C(=O)Nc2ccc(S(=O)(=O)NCC3CCCO3)cc2)cc1OCC (stereo unspecified) | -3.06% |
| Cn1nnnc1SCC(=O)Nc1nc2ccccc2s1 | 28.7% (active) |
| c1ccc(CN=C2Nc3ccccc3CS2)nc1 | 36.1% (active) |
| Cc1cc(C)cc(N(CCC#N)C(=O)CN2C(=O)NC3(CCCC3)C2=O)c1 | 1.6% |
| Cc1c(C=O)c2ccccc2n1CCOc1ccccc1 | 11.4% |
| CN1C(=O)c2ccc(C(=O)Nc3ccc(Br)cn3)cc2C1=O | 1.67% |
| CCOC(=O)c1sc(=NC(=O)/C=C/c2cccs2)n(C)c1C | 45% (active) |

Source: PubChem BioAssay AID2314 (National Center for Advancing Translational Sciences (NCATS), 2010)
